Screen size: about 17,000 compounds; about 75 (0.4%) were called active.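 How the source made its calls: active means compounds whose four printed spots each glow above background more than chance allows, each with a p-value under 7%; inactive means the rest.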 Many of the other results were omitted from the sample, so actives are more common in it than they were.
What follows are compounds tested on mutant tumor protein p53 (GST-tagged), Homo sapiens (assay: binders of human mutant p53, primary screen, biochemical, small molecule microarray, anti-GST fluorescence (AID 624136)). Details: small molecule microarray binding.

outcome, inactive:
C[C@@H]1CN([C@H](C)CO)C(=O)c2cccc(NC(=O)Nc3ccc(F)cc3)c2O[C@@H]1CN(C)Cc1ccc(C(F)(F)F)cc1
O=C(NCc1cccnc1)c1cnn2c(C(F)F)cc(-c3ccccc3)nc12
CNC[C@H]1OCCCC[C@@H](C)Oc2ccc(NC(=O)c3ccncc3)cc2C(=O)N([C@H](C)CO)C[C@H]1C
Cn1nnc2cc(C(=O)N(CCO)c3ccccc3)ccc21
C[C@@H]1CN([C@@H](C)CO)C(=O)Cc2cc(NC(=O)Cc3cn(C)c4ccccc34)ccc2O[C@H]1CN(C)Cc1ccc(C(=O)O)cc1
Cc1noc(C)c1S(=O)(=O)Nc1cccc2c1O[C@H](CN(C)Cc1ccc(C(F)(F)F)cc1)[C@H](C)CN([C@@H](C)CO)C2=O
CC(=O)Nc1ccccc1-c1cn(CC(=O)N2CCOCC2)nn1
CCCN(C)C[C@@H]1OCCCC[C@H](C)Oc2ccc(NS(=O)(=O)c3ccc(C)cc3)cc2C(=O)N([C@H](C)CO)C[C@@H]1C
Cc1noc(C)c1NC(=O)Nc1ccc2c(c1)C(=O)N([C@@H](C)CO)C[C@H](C)[C@@H](CN(C)C)O2
C[C@@H]1CN([C@@H](C)CO)C(=O)c2cc(N(C)C)ccc2O[C@@H](C)CCCCO[C@@H]1CN(C)C(=O)CCC(F)(F)F
CC(C)NC(=O)Nc1ccc2c(c1)C(=O)N([C@H](C)CO)C[C@H](C)[C@@H](CN(C)C(=O)CCCN(C)C)OCCCC[C@@H](C)O2
Cc1noc(C)c1S(=O)(=O)Nc1ccc2c(c1)CC(=O)N([C@@H](C)CO)C[C@H](C)[C@H](CN(C)C(=O)Nc1ccccc1)O2
CC(C)NC(=O)N(C)C[C@@H]1OCCCC[C@@H](C)Oc2ccc(NC(=O)CCCN(C)C)cc2C(=O)N([C@@H](C)CO)C[C@@H]1C
COc1ccc(S(=O)(=O)Nc2ccc3c(c2)C(=O)N([C@@H](C)CO)C[C@@H](C)[C@H](CN(C)S(=O)(=O)c2cccs2)O3)cc1
COc1ccc(NC(=O)N(C)C[C@H]2Oc3ccc(NS(=O)(=O)c4ccc(C)cc4)cc3C(=O)N([C@@H](C)CO)C[C@H]2C)cc1
COc1ccc(C(=O)CCC(=O)Nc2cccnc2)c(OC)c1
C[C@H](CO)N1C[C@H](C)[C@H](CN(C)S(=O)(=O)c2cccs2)OCCCC[C@H](C)Oc2ccc(NC(=O)CCCN(C)C)cc2C1=O
CCOC(=O)c1c(CN2CCOCC2)nc2c3ccccc3ccn12
CS(=O)(=O)N(CC(=O)Nc1ccc(F)c(F)c1)c1ccccc1F
COC(=O)c1ccccc1NC(=O)Cc1coc2cc(C)cc(C)c12
COc1ccc(-c2nnc(SCC(=O)Nc3c(C)n[nH]c3C)n2-c2ccccc2)cc1OC
C[C@H]1CN([C@@H](C)CO)C(=O)Cc2cc(NC(=O)c3ccncc3)ccc2O[C@@H]1CN(C)C(=O)Nc1ccccc1
C[C@@H]1CCCCO[C@H](CN(C)Cc2ccc3c(c2)OCO3)[C@@H](C)CN([C@H](C)CO)C(=O)c2cc(N(C)C)ccc2O1
O=C1N(CCS(=O)(=O)c2ccccc2)Cc2ccccc2[C@H]2OC(c3ccc(OCCCO)cc3)=N[C@@]12CCS(=O)(=O)c1ccccc1
C[C@H](CO)N1C[C@H](C)[C@H](CN(C)C(=O)Nc2ccc(F)cc2)Oc2ccc(NC(=O)Cc3cn(C)c4ccccc34)cc2CC1=O
C[C@H](CO)N1C[C@H](C)[C@H](CN(C)S(=O)(=O)c2ccc(Cl)cc2)Oc2c(NS(C)(=O)=O)cccc2C1=O
C[C@@H]1CN([C@@H](C)CO)C(=O)c2cc(NC(=O)Cc3ccccc3)ccc2O[C@H]1CN(C)CC1CC1
C[C@H]1CN([C@@H](C)CO)C(=O)c2cc(NC(=O)NC3CCCCC3)ccc2O[C@@H]1CN(C)C(=O)Nc1cccc2ccccc12
COc1ccccc1-c1nnc(SCC(=O)Nc2ccccc2)o1
C[C@@H]1CN([C@H](C)CO)C(=O)c2cc(NS(=O)(=O)c3ccccc3)ccc2O[C@@H](C)CCCCO[C@H]1CN(C)C(=O)C1CCCCC1
Cc1ccc(S(=O)(=O)N(C)CC(=O)Nc2ccc(C#N)cc2)cc1
C[C@H]1CN([C@@H](C)CO)C(=O)c2cccc(NC(=O)Nc3cccc4ccccc34)c2O[C@@H]1CN(C)C(=O)NC1CCCCC1
C[C@H](CO)N1C[C@H](C)[C@H](CN(C)S(=O)(=O)c2cccs2)Oc2c(NS(=O)(=O)c3ccc(Cl)cc3)cccc2C1=O
O=C(C1=C[C@H](c2csc3ccccc23)C[C@H](OCc2ccc(CO)cc2)O1)N1CCCCC1
C[C@@H]1CN([C@H](C)CO)C(=O)Cc2cc(NC(=O)Nc3ccc(F)cc3)ccc2O[C@@H]1CN(C)Cc1ccc2c(c1)OCO2
C[C@@H]1CN([C@@H](C)CO)C(=O)Cc2cc(NS(=O)(=O)c3ccc(Cl)cc3)ccc2O[C@H]1CN(C)CC1CCCCC1
CNC[C@@H]1Oc2ncc(-c3ccc(F)cc3)cc2C(=O)N([C@H](C)CO)C[C@@H]1C
CCNc1nc(NCC)nc(OCC#N)n1
CO[C@@H]1[C@@H](OC(N)=O)[C@@H](O)C(Oc2ccc3c(O)c(NC(=O)c4ccc(O)c(CC=C(C)C)c4)c(=O)oc3c2C)OC1(C)C (stereo not given in full)
COc1ccc2ncnc(NCc3ccc4c(c3)OCO4)c2c1
COc1ccc(S(=O)(=O)Nc2ccc3c(c2)CC(=O)N([C@H](C)CO)C[C@H](C)[C@H](CN(C)Cc2ccc(C(F)(F)F)cc2)O3)cc1
C[C@H]1CN([C@@H](C)CO)C(=O)Cc2cc(NC(=O)NC3CCCCC3)ccc2O[C@H]1CN(C)S(=O)(=O)c1cccs1
COc1ccc(CN(C)C[C@H]2Oc3c(NC(=O)c4cnccn4)cccc3C(=O)N([C@H](C)CO)C[C@@H]2C)cc1
COc1cc(CCC(=O)O)oc(=O)c1
C[C@H](CO)N1C[C@H](C)[C@@H](CN(C)C(=O)Nc2ccc3c(c2)OCO3)Oc2ccc(NS(=O)(=O)c3ccc(Cl)cc3)cc2C1=O
